High-throughput results as filed in PubChem.
The list is not random: actives were taken first. Their share in the collection is about 3.1%.
RAD54 branch – RAD54 (human) branch migration inhibition; RAD54 Holliday junction branch migration, FAM/BHQ fluorescence; inhibition, % at 10.4 µM; hit rate 0.14% among 360,000;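 active means mean normalized replicate activity at least 40 and at least half of replicates scoring 40 or more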;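 further: 0% = median of neutral control wells and 100% = median of positive control wells; inhibitors cause a drop in the FAM fluorescence signal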
dFosB act-1 – enhances mouse delta FosB homodimer DNA binding; purified delta FosB, TAMRA-CDK5 oligo fluorescence polarization; percent of positive-control signal above neutral wells; activation, % at 25 µM; hit rate 0.99% among 340,000; AID 493131;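 active means mean activation above about 17%, with every replicate also reaching it, limit read from the data, passing the limit was not always enough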
GSIS activator – primary screen for activators of insulin secretion dependent on glucose, INS-1E cells, GLuc reporter luminescence. INS-1E GLuc reporter insulin secretion, 2-3 h. hit rate 0.61% among 370,000. activation, % at 16.6 µM. AID 743287;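 active means lowest replicate activation of at least 40%, so every replicate reaches that level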;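 further: 0% = median of neutral control wells and 100% = median of IBMX positive control wells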
DENV2 CPE – inhibitors of DENV2 cytopathic effect | DENV2-infected cells, cytopathic effect rescue, plate reader | CPE inhibition, % at 9.99 µM | hit rate 1.7% among 350,000 | AID 651640; in the data active means CPE inhibition above about 20%, passing the limit was not always enough; tested in BHK-21 cells;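 further: 0% = median of neutral control wells and 100% = median of positive control wells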
MLL AF4-AF9 inh – blocks AF4 peptide binding to human AF9 | hit rate 0.47% among 350,000 | P42568 | AlphaScreen, biotin-AF4 peptide binding to FLAG-AF9 | inhibition, % at 10 µM;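 active means every replicate reaching a set inhibition limit, whatever the replicate mean, cut at about 25% in these data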;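 further: 0% = plate neutral control median and 100% = total signal loss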
Target sequence (P42568 whole entry, looked up): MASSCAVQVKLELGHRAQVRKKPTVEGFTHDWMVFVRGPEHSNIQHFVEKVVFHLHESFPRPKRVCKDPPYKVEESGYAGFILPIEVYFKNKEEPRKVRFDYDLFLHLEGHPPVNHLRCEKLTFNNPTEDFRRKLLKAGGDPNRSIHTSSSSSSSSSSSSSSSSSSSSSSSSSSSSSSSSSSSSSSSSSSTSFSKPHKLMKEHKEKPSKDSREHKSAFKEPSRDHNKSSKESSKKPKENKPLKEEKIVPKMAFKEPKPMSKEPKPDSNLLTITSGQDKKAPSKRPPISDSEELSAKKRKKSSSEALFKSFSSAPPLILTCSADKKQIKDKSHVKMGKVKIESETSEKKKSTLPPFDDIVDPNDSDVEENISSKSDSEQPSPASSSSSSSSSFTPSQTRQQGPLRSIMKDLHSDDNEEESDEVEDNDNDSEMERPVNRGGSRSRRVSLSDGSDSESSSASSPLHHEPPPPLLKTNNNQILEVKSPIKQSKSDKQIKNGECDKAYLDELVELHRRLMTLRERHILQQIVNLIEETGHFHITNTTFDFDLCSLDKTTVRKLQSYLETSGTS
RAD52 inh – blocks human RAD52 DNA annealing | AID 651710 | inhibition, % at 18.7 µM | recombinant RAD52 DNA annealing, FRET fluorescence | hit rate 0.46% among 360,000 | P43351;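 active means every replicate showing at least 50% inhibition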
dFosB act-2 – delta FosB (mouse) homodimer activation; activation, % at 24.9 µM; purified delta FosB, TAMRA-CDK5 oligo fluorescence polarization; normalised: neutral wells 0, positive control 100; 2,400 tested, under 10 active; shares compounds with dFosB act-1;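 active means highest replicate activation at or above 34% and every replicate reaching that threshold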;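 further: higher polarization means more probe DNA bound by delta FosB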
* = called active by the depositor.

Screening CCN(C(=O)COC(=O)CCc1ccc(OC)cc1)c1c(N)n(Cc2ccccc2)c(=O)[nH]c1=O returned RAD54 branch -3.4, dFosB act-1 41.9*, GSIS activator 9.8, DENV2 CPE -4.6, MLL AF4-AF9 inh 0.6, RAD52 inh -10.4 and dFosB act-2 0.8.
`Oc1oc(-c2ccccc2Br)nc1C=Nc1ccc(Br)cn1` gave RAD54 branch 1.2, dFosB act-1 47.1*, GSIS activator 15.6, DENV2 CPE -8.3, MLL AF4-AF9 inh 1.1, RAD52 inh -7.1 and dFosB act-2 -2.0.
`Cc1ccc(S(=O)(=O)N(C)C[C@H]2Oc3c(NC(=O)c4cnccn4)cccc3C(=O)N([C@@H](C)CO)C[C@@H]2C)cc1` gave RAD54 branch 2.8, GSIS activator 6.9, DENV2 CPE -1.6, MLL AF4-AF9 inh -1.3 and RAD52 inh -2.0.
For COc1ccc2[nH]c3c(=O)n(CCCC(=O)NC4CCC(C)CC4)c(=S)[nH]c3c2c1 (stereo not drawn) the results were RAD54 branch 5.6, dFosB act-1 53.2*, GSIS activator -1.4, DENV2 CPE 5.5, MLL AF4-AF9 inh -0.9, RAD52 inh -8.8 and dFosB act-2 -5.5.
COCC(=O)Nc1ccc2c(c1)[C@H]1C[C@@H](CC(=O)NC3CCCC3)O[C@@H](CO)[C@H]1O2 was read as RAD54 branch -3.1, GSIS activator -7.8, DENV2 CPE inconclusive, MLL AF4-AF9 inh -1.6 and RAD52 inh -9.0.
Screening COc1cc(-n2c(=O)c3ccccc3n(Cc3cccc(C)c3)c2=O)cc(OC)c1OC returned RAD54 branch 2.4, dFosB act-1 53.2*, GSIS activator 1.2, DENV2 CPE 5.4, MLL AF4-AF9 inh -43.1, RAD52 inh -6.8 and dFosB act-2 4.5.
`COc1ccc(Cn2c(=O)[nH]c3cc(C(=O)N4CCN(c5ccccc5F)CC4)ccc3c2=O)cc1` gave RAD54 branch -7.5, dFosB act-1 17.8*, DENV2 CPE 0.6, MLL AF4-AF9 inh -0.8, RAD52 inh 1.1 and dFosB act-2 5.2.
Cc1ccc(S(=O)(=O)N2CCC(C(=O)N[C@@H](C)C(=O)NC3CCCCC3)CC2)cc1 was read as RAD54 branch 8.9, dFosB act-1 39.1* and dFosB act-2 6.5.
Screening COc1ccc2nc(C)cc(SCC(=O)Nc3c(C)cccc3C)c2c1 returned dFosB act-1 73.3*, GSIS activator 2.8, DENV2 CPE -4.9, MLL AF4-AF9 inh -8.0, RAD52 inh -2.7 and dFosB act-2 -4.4.
`COC(=O)c1ccc2c(=O)n(Cc3ccco3)c(SCC(=O)Nc3cc(C)on3)nc2c1` gave dFosB act-1 24.7*, GSIS activator -13.2, DENV2 CPE 4.9, MLL AF4-AF9 inh -1.1, RAD52 inh -22.9 and dFosB act-2 -0.1.
Screening COc1ccc2c(c1)C1CC(C)(NC(=O)C1C(=O)c1ccccc1)O2 (stereo not drawn) returned RAD54 branch -3.9 and dFosB act-1 -5.1.
For CCn1c2ccccc2c2cc(NC(=O)COC(=O)c3ccc(O)cc3)ccc21 the results were RAD54 branch 3.8, dFosB act-1 15.3, GSIS activator 0.6, DENV2 CPE 10.9, MLL AF4-AF9 inh -1.9 and RAD52 inh -20.8.
`C[C@@H]1CN([C@H](C)CO)C(=O)c2cc(NC(=O)c3ccncc3)ccc2O[C@@H](C)CCCCO[C@@H]1CN(C)Cc1ccncc1` gave RAD54 branch 2.2, GSIS activator 14.8, DENV2 CPE 3.6, MLL AF4-AF9 inh -3.4 and RAD52 inh -8.7.
`COc1ccc(NC(=O)Nc2cccc3c2O[C@H](CN(C)Cc2ccc(Cl)c(Cl)c2)[C@@H](C)CN([C@H](C)CO)C3=O)cc1` gave GSIS activator -28.6.
For Cc1nn(C)c(C)c1NC(=O)CSc1nc(-c2ccccc2Cl)nc2c1cnn2-c1ccccc1 the results were RAD54 branch -5.4, dFosB act-1 122.3* and dFosB act-2 6.3.
COc1cccc(/C=N/NC(=O)CCn2c3ccccc3c3ccccc32)c1 was read as dFosB act-1 23.7*, GSIS activator -2.5, DENV2 CPE 10.2, MLL AF4-AF9 inh -7.6, RAD52 inh -9.7 and dFosB act-2 2.5.
